# Experimental data: PubChem BioAssay (Tox21)
# Where “and” joins values, the source holds several entries; their conditions need not be identical. Identical values can stand only once. Inconclusive results are not listed. Entries that show only a call come without a potency. Calls of active or inactive are those of the source. The call rests on the fitted dose curve; in most records, active means well fitted cell-killing curve with a large enough effect in the repeat runs; inconclusive means weak or mixed curves, or effect the other way; inactive means no such curve, though single readings can be large or run the other way.
# Experiment: qHTS assay to identify small molecule antagonists of the thyroid receptor (TR) signaling pathway - cell viability counter screen (AID 743064); further: nearly all actives have a fitted effect of over 50% in size
# Details: GH3.TRE-Luc viability, CellTiter-Fluor, 24 h; series mostly up to 70.3 µM
# Description: National Center for Advancing Translational Sciences [NCATS]
# NIH Chemical Genomics Center [NCGC]
# U.S. Environmental Protection Agency [EPA]
# National Institutes of Environmental Health Sciences [NIEHS]
# National Toxicology Program [NTP]
# U.S. Food and Drug Administration [FDA]
# Thyroid receptor (TR), a nuclear hormone receptor, plays an important role in development, proliferation, differentiation, metabolism, brain function, and cardiovascular system. […] To profile the Tox21 10K compound library in TR signaling, a cell-based GH3-TRE-Luc assay (GH3.TRE-Luc cell line, developed by the laboratory of Dr. Albertinka J. Murk, Wageningen University) was used to measure the inhibition of TR. GH3 (rat pituitary tumor) cells stably expressing a TR activity sensor consisting of two TR response elements and a luciferase reporter gene. The cytotoxicity of the Tox21 compound library against the GH3.TRE-Luc cell line was tested in parallel by measuring the cell viability using CellTiter-Fluor assay (Promega, Madison, WI) in the same wells.
# Tox21 Assay Protocol Summary:
# GH3.TRE-Luc cells were dispensed at 1500 cells/4 uL/well into 1536-well white solid bottom plates using a Multidrop Combi dispenser (Thermo Fisher Scientific Inc., Waltham, MA). After the assay plates were incubated at 37 C for 4 hours, 23 nL of library compound or DMSO controls was transferred to the assay plates by a pintool station (Kalypsys, San Diego, CA), followed by addition of 1 ul of T3 (1 nM, final concentration in the wells) to stimulate TR transactivation. The assay plates were incubated at 37 C for 23.5 h, and then 1 uL of CellTiter-Fluor reagent (Promega, Madision, WI) of measuring cytotoxicity was added to each well using a Bioraptr Flying Reagent Dispenser (FRD) workstation (Beckman Coulter, Indianapolis, IN, USA). The plates were incubated at 37C and 5% CO2 for additional 30 min, and fluorescence intensity was measured by a ViewLux plate reader (PerkinElmer, Shelton, CT).
# Potency means the concentration at half of the fitted maximal effect.
row,SMILES,Potency
1,O=[Se](O)O,inactive
2,CC(=O)Nc1ccc2c(c1)Cc1cc(NC(C)=O)ccc1-2,inactive
3,C=C[Si](OCCOC)(OCCOC)OCCOC,inactive
4,CCCOCCO,inactive
5,CCCCCCCCCCCCO,inactive
6,COc1ccc(-c2coc3cc(O)cc(O)c3c2=O)cc1,inactive
7,CCCCCC1C(=O)CCC1CC(=O)OC (stereo not given),inactive
8,CCC(=O)O[C@H]1[C@H](O[C@@H]2[C@@H](C)[C@H](O[C@H]3C[C@@](C)(OC)[C@@H](O)[C@H](C)O3)[C@@H](C)C(=O)O[C@H](CC)[C@@](C)(O)[C@H](O)[C@@H](C)C(=O)[C@H](C)C[C@@]2(C)O)O[C@H](C)C[C@@H]1N(C)C,13.3 µM (active) and 36.1 µM (active)
9,C/C=C/C(=O)N(CC)c1ccccc1C,inactive
10,CCCCCCOCCOCCO,inactive
11,c1ccc2c(c1)ccc1ncccc12,inactive
12,c1ccc2c(c1)ccc1cc3c(ccc4ccccc43)cc12,inactive
13,Cc1ccc(S(=O)(=O)NCl)cc1,inactive
14,CCO[Si](CCCNC(N)=O)(OCC)OCC,inactive
15,CCOC(=O)C(C)Oc1ccc(Oc2cnc3cc(Cl)ccc3n2)cc1 (stereo not given),inactive
16,O=C1CCc2ccccc2O1,inactive
17,C=CCNCC=C,inactive
18,O=S1(=O)CCCO1,inactive
19,C[N+](C)(C)CCO,inactive
20,O=C(O)CCCCCCCCCCCC(=O)O,inactive

row,SMILES,Potency
1,[Na+],inactive
2,CC(=O)Oc1c(C)c(C)c2c(c1C)CC[C@@](C)(CCC[C@H](C)CCC[C@H](C)CCCC(C)C)O2,inactive
3,C[C@]12CC[C@@H]3c4ccc(O)cc4CC[C@H]3[C@@H]1CC[C@@H]2O,inactive
4,COC(=O)c1ccc(C)cc1,inactive
5,CC[C@]12CCCN3CCc4c(n(c5ccccc45)[C@@](O)(C(=O)OC)C1)[C@@H]32,inactive
6,NCCOCCO,inactive
7,CC(C)[N+](C)(CCOC(=O)C1c2ccccc2Oc2ccccc21)C(C)C,inactive
8,c1ccc2ncccc2c1,inactive
9,Nc1ccc2c(O)cc(S(=O)(=O)O)cc2c1,inactive
10,C=CC(=O)OCCCC,inactive
11,C[C@]12C=CC(=O)C=C1CC[C@H]1[C@@H]3C[C@@H](O)[C@](O)(C(=O)CO)[C@@]3(C)C[C@H](O)[C@@]12F,inactive
12,OC[C@H]1O[C@@H]2O[C@H]3[C@H](O)[C@@H](O)[C@@H](O[C@H]4[C@H](O)[C@@H](O)[C@@H](O[C@H]5[C@H](O)[C@@H](O)[C@@H](O[C@H]6[C@H](O)[C@@H](O)[C@@H](O[C@H]7[C@H](O)[C@@H](O)[C@@H](O[C@H]1[C@H](O)[C@H]2O)O[C@@H]7CO)O[C@@H]6CO)O[C@@H]5CO)O[C@@H]4CO)O[C@@H]3CO,inactive
13,C=CCCCCCCCCCC,inactive
14,CN(C)/N=N/c1nc[nH]c1C(N)=O,inactive
15,CC(=O)[C@H]1CC[C@H]2[C@@H]3CC=C4C[C@@H](O)CC[C@]4(C)[C@H]3CC[C@]12C,inactive
16,COc1cc([C@H]2Oc3cc([C@H]4Oc5cc(O)cc(O)c5C(=O)[C@@H]4O)ccc3O[C@@H]2CO)ccc1O,inactive
17,O=C(CCCN1CCC(O)(c2ccc(Cl)cc2)CC1)c1ccc(F)cc1,21.1 µM (active) and 54.5 µM (active)
18,Nc1ccc(N)c(Cl)c1,inactive
19,COc1ccc2nc(N)sc2c1,inactive
20,Oc1c(Cl)ccc(Cl)c1Cl,inactive
